# Measurements reported in PubChem BioAssay AID1347076 (National Center for Advancing Translational Sciences (NCATS), 2019).
# Out of some 400,000 compounds screened, about 13,000 (3.2%) were called active. Not shown: some 18% with an inconclusive outcome. Calls come from the whole dose curve; as a rule, active = well fitted cell-killing curve with a large enough effect; inconclusive = small, poorly fitted or top-dose-only effect, or effect the other way; inactive = flat fitted curve, though single readings scatter. The list comes from a sample in which actives are over-represented; it also holds similar structures and randomly drawn compounds. A call without a number means that no potency is given here.
# Test: qHTS assay for MDR1-selective chemotherapeutics: Primary screen using the drug-selected MDR subline cells KB-V1; note: nearly all actives have a fitted effect of over 60% in size
# Conditions: KB-V1 MDR cells viability, CellTiter-Glo, 72 h; series mostly up to 46.1 µM
# Summary of the method: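 In this primary screen, KB-V1 cells overexpressing P-gp are incubated with library compounds (lowest to highest concentration) for 72 h at 37 degrees C before a luminescent ATP viability read.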
# Potency is the fitted concentration of half-maximal effect.
row,Structure (SMILES),Potency
1,Cc1nc2ccccc2nc1CC(O)(c1ccccc1)c1ccccc1,inactive
2,COc1ccc(-n2nnc(-c3nsc(NC(=O)c4ccc(C)c(C)c4)n3)c2C)cc1Cl,inactive
3,O=C1O/C(=C\c2ccc(O)cc2)C(O)=C1c1ccc(O)cc1,inactive
4,CN(Cc1ccc(C(F)(F)F)cc1)C(=O)[C@H]1O[C@@H](n2cnc3c(N)ncnc32)[C@H](O)[C@@H]1O,inactive
5,COc1ccc(NC(=O)CSc2nc(NS(=O)(=O)c3ccc(C)cc3)cc(=O)[nH]2)cc1,3.66 µM (active)
6,Cc1cc(Cl)ccc1-c1nc(NCCN(C)C)nc2ccsc12,inactive
7,O=C(NC1CCCC1)C1c2ccccc2OCC(=O)N1CC(F)(F)F (stereo not given),inactive
8,CC1=C(C(=O)N(C)C)CC(CC(=O)NCCc2ccccn2)C(=O)N1CCC1=CCCCC1 (stereo not given),inactive
9,COc1cccc(CNCc2c(C(=O)O)n(Cc3ccc(C)cc3)c3cc(C)ccc23)c1OC,inactive
10,CCOC(=O)c1cnc(SCC(=O)NCc2ccco2)nc1N,inactive
11,COCCOCCn1cnc2ccccc21,inactive
12,O=C1[C@H]2[C@@H](c3ccc(C(F)(F)F)cc3)N[C@]3(CCCN(Cc4ccc(Br)cc4)C3=O)[C@H]2C(=O)N1Cc1ccccc1,inactive
13,Cc1cccc(C)c1NC(=O)C(c1cccc(F)c1)N1CCN(C)CC1 (stereo not given),inactive
14,CSc1nc(Nc2ccc(F)cc2)cc(-c2ccccc2)n1,inactive
15,COC(=O)[C@@]12C[C@@H](CC(=O)NCCCCc3ccccc3)C(=O)N(CCc3ccc(OC)c(OC)c3)C1=CCC(C)(C)C2,16.4 µM (active)
16,COc1ccc(C(=O)NC2CC(C)(C)NC(C)(C)C2)cc1OC,inactive
17,CCOc1ccc2[nH]c(=O)c(CN(Cc3nnnn3Cc3ccccc3)CC3CCCO3)cc2c1 (stereo not given),inactive
18,COc1ccc2c(c1)CCNC2Cc1ccc(OC)c(O)c1 (stereo not given),inactive
19,O=C(NCCCN1CCOCC1)C1CCCN(S(=O)(=O)N2CCCCC2)C1 (stereo not given),inactive
20,COc1ccc(Nc2cc(C(=O)NCCCN(C)c3ccccc3)c3ccccc3n2)c(OC)c1,inactive
21,O=C(CSc1nc2ccccc2o1)N1CCN(c2ccccc2)CC1,inactive
22,CCCn1c(=N)n(CC(=O)c2ccc(Cl)c(Cl)c2)c2ccccc21,inactive
23,CCc1cc2c(NC3CCCC3)ncnc2s1,inactive
24,Cc1ccc(S(=O)(=O)N2CCN(C(=O)COC(=O)c3c(C)noc3C)CC2)c(C)c1,inactive
25,Cc1cccc(-c2nc(SCC(=O)Nc3cc(C)on3)c3c(=O)n(C)c(=O)n(C)c3n2)c1,inactive

row,Structure (SMILES),Potency
1,O=C(c1cc(=O)c2ccccc2o1)N1CCN(c2ccccc2)CC1,inactive
2,CCc1ccc(C2CC(=O)c3c([nH]c(C(=O)OCc4ccc(C)cc4)c3C)C2)cc1 (stereo not given),inactive
3,Clc1ccc(-n2nnnc2CN2CCCCC2)cc1Cl,13 µM (active)
4,CCc1nnc(NC(=O)c2ccco2)s1,inactive
5,CCc1nnc(SCC(=O)Nc2cc(OC)ccc2OC)nc1CC,inactive
6,Cc1ccc(S(=O)(=O)CCC(=O)OCC(=O)N(C)C2CCS(=O)(=O)C2)cc1 (stereo not given),inactive
7,O=[n+]1c2c(n([O-])c3cc(Br)ccc31)CCC2,inactive
8,CSc1ccc(S(=O)(=O)NCc2ccc(Cl)cc2)cc1,23.1 µM (active)
9,Brc1ccccc1/C=N/Nc1nc2ccccc2o1,inactive
10,O=C(c1cccs1)N1CCN(Cc2ccc3c(c2)OCO3)CC1,inactive
11,O=C(O)c1ccccc1Cc1ccc(F)c2ccccc12,inactive
12,COc1ccccc1CNC(=O)c1cc(=O)c2ccccc2o1,inactive
13,O=C(Cn1cnc2c(cnn2-c2ccccc2)c1=O)NCc1ccccc1,5.17 µM (active)
14,Cc1ccc(-c2nc3c(Cl)cc(C(F)(F)F)cn3c2Cc2cccc(Cl)c2)cc1,inactive
15,c1ccc(CNCc2ccc(CNCc3ccccc3)cc2)cc1,inactive
16,Cc1ccc(-c2n[nH]c(=S)n2/N=C/c2cc3c(cc2[N+](=O)[O-])OCO3)cc1,8.2 µM (active)
17,O=[N+]([O-])c1ccccc1OCCCCN1CCCCC1,inactive
18,O=C1NC[C@H](CCCCN2C[C@H](Cc3ccccc3)N(Cc3ccccc3)C(=O)C2=O)N(CCc2ccc(O)cc2)C1=O,inactive
19,CN1OC[C@@H]2CN[C@H](c3ccc(-c4ccccc4)cc3)C[C@@H]21,inactive
20,COCCNc1ncnc2c1ncn2[C@H]1CN(Cc2ccc(OC)cc2)C[C@@H](CO)O1,inactive
21,COc1ccc(C(=O)NCC(c2ccc(N(C)C)cc2)N2CCc3ccccc32)c(OC)c1 (stereo not given),inactive
22,COc1ccc(C)cc1S(=O)(=O)N1CCN(S(=O)(=O)c2cc(C(=O)O)ccc2C)CC1,inactive
23,CCn1c(CNC(=O)c2ccc(OC)c(OC)c2)nnc1SCC(=O)Nc1ccccc1,inactive
24,O=C(OCc1ccc(-c2ccccc2)cc1)c1cccc(O)c1,inactive
25,Cc1ccc(Cc2cnc(NC(=O)/C(C#N)=C/c3ccc(-c4cccc([N+](=O)[O-])c4)o3)s2)cc1,18.4 µM (active)

row,Structure (SMILES),Potency
1,CCN1C(=O)[C@@H]2[C@@H]3CN(S(=O)(=O)c4ccccc4C)[C@@H](c4ccc(Cl)cc4)[C@@H]3C(=O)C[C@@H]2C1=O,inactive
2,Cc1ccccc1OS(=O)(=O)c1cccc([N+](=O)[O-])c1,inactive
3,CC1=NCCN1S(=O)(=O)c1cccc([N+](=O)[O-])c1,inactive
4,CC1C(=O)N(Cc2cn(Cc3ccco3)nn2)CCS(=O)(=O)N1Cc1ccc(-c2cccc(CO)c2)cc1 (stereo not given),inactive
5,Cc1ccc(Oc2cc(NC(=O)CCCn3nc(C)c([N+](=O)[O-])c3C)cc([N+](=O)[O-])c2)cc1,10.3 µM (active)
6,O=[N+]([O-])c1c(NCCO)cc(Sc2nc3ccccc3s2)c2nonc12,inactive
7,O=C(Nc1ccc(Cl)cn1)c1ccccc1-c1ccccc1,inactive
8,Cc1cc(O)ccc1-c1cnc2ccccc2n1,14.6 µM (active)
9,C[C@@H]1CN([C@@H](C)CO)C(=O)CCCn2cc(nn2)CO[C@H]1CN(C)S(=O)(=O)c1ccc(-n2cccn2)cc1,inactive
10,CCCS(=O)(=O)c1c(Nc2ccccc2C)sc(C(=O)c2ccccc2)c1N,inactive
11,O=C(CSc1nnc(-c2ccncc2)n1-c1ccccc1)Nc1ccc(Cl)c(Cl)c1,inactive
12,Cc1c(NC(=O)COC(=O)/C=C/c2cccc(F)c2)c(=O)n(-c2ccccc2)n1C,inactive
13,CCC1=Nc2cc(C(=O)NCCCN3CCOCC3)ccc2Sc2ccc(Br)cc21,inactive
14,Cc1ccc(CC2CC(=O)N(c3cc(C)ccc3C)C2=O)cc1 (stereo not given),inactive
15,COc1cc2nc(NCC(C)c3ccccc3)n3nc(-c4ccccc4)nc3c2cc1OC (stereo not given),inactive
16,O=C1CCC[C@@H]2C[C@@]3(C[C@@H]4CCN1[C@H]24)Nc1ccccc1NC3=NCc1ccccc1,inactive
17,COc1cc(NC(=O)Cn2nc(-c3ccc(C)c(C)c3)ccc2=O)cc(OC)c1,inactive
18,CCN(CC)S(=O)(=O)c1ccc(N2CCOCC2)c(NC(=O)C2COc3ccccc3O2)c1 (stereo not given),inactive
19,CCNC(=O)CCc1nc(-c2ccc(C)cc2)no1,inactive
20,CN(Cc1cnccn1)C(=O)c1cc(COc2cccc(C(F)(F)F)c2)on1,inactive
21,CC(C)S(=O)(=O)c1csc(NC(=O)Nc2ccc(Cl)cc2)c1Cl,20.6 µM (active)
22,CCCc1c(-c2ccccc2F)ncn1Cc1ccccc1OC,20.6 µM (active)
23,CC1CCN(C(=O)c2ccc(S(=O)(=O)Cc3cc(F)ccc3F)c([N+](=O)[O-])c2)CC1,14.6 µM (active)
24,Cc1cccc(C(=O)NCC(=O)OCC(=O)N2CC3(C)CC2CC(C)(C)C3)c1 (stereo not given),inactive
25,CCOc1ccc(C(=O)NCC(=O)N2CCN(c3ccc(C(F)(F)F)cn3)CC2)cc1,inactive

row,Structure (SMILES),Potency
1,CC(=O)N1CCCc2cc(S(=O)(=O)N3CCCC(C(=O)NCc4ccc(Cl)cc4)C3)ccc21 (stereo not given),inactive
2,CC(C)(C)OC(=O)N1CCN(C(=O)c2[nH]c(C(F)(F)F)nc2-c2ccccc2)CC1,inactive
3,COc1cc(-c2c(-c3ccc4c(c3)OCO4)noc2C)ccc1F,5.8 µM (active)
4,COC(=O)Cc1[nH]n(-c2nc3ccccc3s2)c(=O)c1C(C)=Nc1ccc(OC)cc1,9.2 µM (active)
5,CC(=O)N1CCCc2cc(S(=O)(=O)N3CCCC(C(=O)N4CCN(c5cccc(Cl)c5)CC4)C3)ccc21 (stereo not given),16.4 µM (active)
6,CCCCc1nc2ccccc2c(NC(=O)CN2CCN(C)CC2)c1CCC,8.2 µM (active)
7,CN(C)CCCN(C(=O)c1ccc(S(=O)(=O)N2CCCCCC2)cc1)c1nc2ccc(Br)cc2s1,23.1 µM (active)
8,COc1ccccc1CCNS(=O)(=O)c1cn(C)nc1C,inactive
9,Cc1ccc(N(CC(=O)NCC(C)c2ccccc2)S(=O)(=O)N(C)C)cc1 (stereo not given),inactive
10,Fc1ccccc1COc1ccccc1CNCc1ccncc1,6.51 µM (active)
11,Cc1ccc(NC(=O)Cn2sc3ccccc3c2=O)cc1,inactive
12,Cc1ccc(-c2ccc(C3=CC(=O)CC(C)(C)C3=O)cc2)cc1,inactive
13,Cc1ccc(S(=O)(=O)c2nnn3c2nc(N2CCN(c4ccccc4F)CC2)c2cc(Cl)ccc23)cc1C,inactive
14,COc1ccc(Cn2c(=O)sc3ccccc32)cc1OC,2.59 µM (active)
15,O=C(CN1CCN(S(=O)(=O)c2ccc(Cl)s2)CC1)NCc1ccc(Cl)cc1,3.66 µM (active)
16,COc1ccccc1OCC(=O)Nc1ccccc1C(=O)NC1CC1,inactive
17,COc1cc(OC)cc(C(=O)N[C@H](C(=O)Nc2nc3ccccc3[nH]2)C(C)C)c1,14.6 µM (active)
18,N#CCCN(C(=S)Nc1ccc(Cl)c(Cl)c1)C1CCCCC1,inactive
19,O=C(c1cccc(S(=O)(=O)Nc2ccccc2Cl)c1)N1CCN(C(=O)c2ccco2)CC1,inactive
20,O=C(Nc1cccc2cccnc12)c1cccc(Cl)c1,inactive
21,COc1ccc(NC(=O)COC(=O)C2COc3ccccc3O2)cc1 (stereo not given),inactive
22,C(=C\c1ccccc1)/CSc1nnc(-c2cccnc2)n1Cc1ccco1,inactive
23,C[C@H]1Cn2cnc(C(=O)N[C@@H](Cc3c[nH]c4ccccc34)C(=O)OC(C)(C)C)c2C(=O)N1,inactive
24,CC1(C)OC(=O)C2=C(CC(c3ccccc3)OC2CCc2ccccc2)O1 (stereo not given),inactive
25,COc1cc2nc(Cl)nc(NCCO)c2cc1OC,inactive
